The values that follow come from PubChem BioAssay.

Molecules are shown by their SMILES. Activity calls are given as the source filed them.

The nature of test [1]: small molecules captured by biotinylated probe aFSTL3 – biochemical, small-molecule microarray, fluorescence 635/667, stem cell growth factor project, primary screen (AID 1064).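 Also: measures binding of the biotinylated anti-FSTL3 antibody to printed compounds.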 The conditions noted are these: higher = more signal.
Test [2] is described as follows: binders from COS7 lysate, DM2A8 probe, primary screen, torsin A project, cell lysate, small-molecule microarray, fluorescence 635/667 (AID 1065). Particulars: higher = more signal, COS7 lysate expressing mutant human TOR1A.
Test [3] can be described thus: small molecules captured by biotinylated probe aFGF2 – biochemical, small-molecule microarray, fluorescence 635/667, stem cell growth factor project, primary screen (AID 1067).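 Also: measures binding of biotinylated aFGF2 protein to printed compounds on slides; z-score merges feature fluorescence and signal-to-noise across triplicate slides.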 The conditions noted are these: higher = more signal.
Test [4] in a line: small molecules captured by biotinylated probe aFGF10 – biochemical, small-molecule microarray, fluorescence 635/667, stem cell growth factor project, primary screen (AID 1071).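 Also: score merges 667 nm spot intensity and signal to noise from triplicate slides.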 Particulars: higher = more signal.
The target of test [5] is Neurogenic locus notch homolog protein 2 (Homo sapiens) (UniProt Q04721). As to the kind of experiment: small molecules binding Notch2 protein – biochemical, small-molecule microarray, 635 nm fluorescence, stem cell growth factors, primary screen (AID 1073). Particulars: higher = more signal.
Test [6] deals with Pro-neuregulin-1, membrane-bound isoform (Homo sapiens) (UniProt Q02297). The test can be described thus: small molecules binding neuregulin-1 protein – biochemical, small-molecule microarray, fluorescence 635/667, psychiatric disease protein project, primary screen (AID 1075).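 Also: score combines 667 nm spot fluorescence with signal to noise.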 The conditions noted are these: NRG1 binding, 635 nm fluorescence, higher = more signal.
Sequence of Pro-neuregulin-1, membrane-bound isoform (Homo sapiens) (Q02297 whole entry, looked up, the tested form may be a part, canonical isoform): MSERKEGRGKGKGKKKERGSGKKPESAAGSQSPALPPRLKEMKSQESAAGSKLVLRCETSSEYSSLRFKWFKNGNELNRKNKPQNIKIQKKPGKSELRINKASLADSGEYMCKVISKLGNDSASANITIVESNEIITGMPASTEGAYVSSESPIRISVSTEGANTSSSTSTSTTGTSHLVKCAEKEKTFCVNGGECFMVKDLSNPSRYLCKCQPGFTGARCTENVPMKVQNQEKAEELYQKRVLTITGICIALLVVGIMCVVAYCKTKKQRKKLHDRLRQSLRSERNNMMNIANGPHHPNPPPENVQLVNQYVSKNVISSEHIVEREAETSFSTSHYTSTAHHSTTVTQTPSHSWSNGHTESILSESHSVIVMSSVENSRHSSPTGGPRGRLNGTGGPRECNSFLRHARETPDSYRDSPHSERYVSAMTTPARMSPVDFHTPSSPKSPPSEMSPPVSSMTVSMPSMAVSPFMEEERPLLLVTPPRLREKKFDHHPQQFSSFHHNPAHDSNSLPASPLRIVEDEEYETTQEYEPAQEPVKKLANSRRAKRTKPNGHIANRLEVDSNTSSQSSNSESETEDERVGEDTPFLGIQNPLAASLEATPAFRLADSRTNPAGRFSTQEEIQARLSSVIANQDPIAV
Test [7] deals with Neuregulin-1 EGF-like domain. The test can be described thus: small molecules binding NRG1 EGF domain – biochemical, small-molecule microarray, 635 nm fluorescence, primary screen (AID 1081).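 Also: binding of the protein to compounds printed on small-molecule microarray slides.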 The conditions noted are these: higher = more signal.
A short description of test [8]: FRG1 expression reporter modulators in myotubes – cell-based, C2C12 myotubes, firefly/Renilla luciferase, luminescence, FRG1 inhibition for FSHD, primary screen (AID 1084). The conditions noted are these: FRG1 promoter luciferase, higher = more signal, called active from +8 up or from −8 down.
The nature of test [9]: small molecules captured by biotinylated probe aFST – biochemical, small-molecule microarray, fluorescence 635/667, stem cell growth factor project, primary screen (AID 1086).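 Also: score merges 667 nm fluorescence with signal-to-noise of each printed compound spot.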 Particulars: higher = more signal.
A short description of test [10]: binders of probe aHhip on microarray, primary screen, stem cell growth factor project, biochemical, small-molecule microarray, fluorescence 635/667 (AID 1087).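 Also: score merges spot fluorescence at 667nm with spot signal to noise ratio.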 Particulars: higher = more signal.
For test [11], the system named is PRMT1 (protein arginine N-methyltransferase 1). As to the kind of experiment: small molecules binding arginine methyltransferase PRMT1 – biochemical, small-molecule microarray, 635 nm fluorescence, primary screen (AID 1088).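 Also: binding of Prmt1 protein to compounds spotted on small-molecule microarray slides.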 The conditions noted are these: higher = more signal.
Test [12] can be described thus: growth effects on S. cerevisiae YJM789 – YJM789 clinical isolate, OD600, 24 h, basal, primary screen (AID 1089).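 Also: growth of clinical yeast isolate S. cerevisiae YJM 789 seeded 1000 cells per well; test concentration not given here.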 The conditions noted are these: higher = more signal, called active from +8 up or from −8 down.
Test [13] in a line: S. pombe growth modifiers, basal conditions – strain 972, OD600, 24 h, no modulator, primary screen (AID 1090).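 Also: basal condition with compound alone and no growth modifier present; test concentration not given here.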 Particulars: S. pombe 972 growth, higher = more signal, called active from +8 up or from −8 down.
Test [14] is described as follows: budding yeast growth modifiers under rapamycin – strain BY4716, OD600, 96 h, primary screen (AID 1091). Also: test concentration not given here. The conditions noted are these: S. cerevisiae BY4716 + rapamycin, higher = more signal, called active from +8 up or from −8 down.
Test [15] concerns the target Torsin-1A-interacting protein 2 (Homo sapiens) (UniProt Q8NFQ8). The test can be described thus: small molecules binding lysate-expressed LULL1 – cell lysate, human LULL1 lysate, 635/667 nm fluorescence, primary screen (AID 1092).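 Also: score merges per-feature 667 nm fluorescence with signal-to-noise.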 Particulars: small-molecule microarray, hLULL1 lysate binding, 635 nm fluorescence; higher = more signal.
The nature of test [16]: optical density change of DRC41 E. coli – strain DRC41, OD650, 24 h, E. coli filamentation project, primary screen (AID 1093).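 Also: MC1000 strain lacking acrAB efflux and sulA so SOS filamentation is blocked; test concentration not given here.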 Particulars: E. coli DRC41 growth, higher = more signal, called active from +8 up or from −8 down.
A short description of test [17]: probe aLefty2 binding to arrayed compounds – biochemical, biotinylated probe, 635/667 nm fluorescence, primary screen (AID 1094).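 Also: score merges spot fluorescence near 667 nm with spot signal-to-noise ratio.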 The conditions noted are these: small-molecule microarray, higher = more signal.
The test system of test [18] is Noggin (protein binding on small-molecule microarray). As to the kind of experiment: small molecules binding Noggin protein – biochemical, 635/667 nm fluorescence, primary screen (AID 1095).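 Also: score merges 667 nm feature fluorescence with signal to noise over triplicate slides.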 The conditions noted are these: 635 nm fluorescence, higher = more signal.
In test [19] the target is Neurogenic locus notch homolog protein 3 (Homo sapiens) (UniProt Q9UM47). The test can be described thus: small molecules binding NOTCH3 protein – biochemical, 635/667 nm fluorescence, primary screen (AID 1096). Particulars: small-molecule microarray, 635 nm fluorescence, higher = more signal.
Sequence of Neurogenic locus notch homolog protein 3 (Homo sapiens) (Q9UM47 whole entry, looked up): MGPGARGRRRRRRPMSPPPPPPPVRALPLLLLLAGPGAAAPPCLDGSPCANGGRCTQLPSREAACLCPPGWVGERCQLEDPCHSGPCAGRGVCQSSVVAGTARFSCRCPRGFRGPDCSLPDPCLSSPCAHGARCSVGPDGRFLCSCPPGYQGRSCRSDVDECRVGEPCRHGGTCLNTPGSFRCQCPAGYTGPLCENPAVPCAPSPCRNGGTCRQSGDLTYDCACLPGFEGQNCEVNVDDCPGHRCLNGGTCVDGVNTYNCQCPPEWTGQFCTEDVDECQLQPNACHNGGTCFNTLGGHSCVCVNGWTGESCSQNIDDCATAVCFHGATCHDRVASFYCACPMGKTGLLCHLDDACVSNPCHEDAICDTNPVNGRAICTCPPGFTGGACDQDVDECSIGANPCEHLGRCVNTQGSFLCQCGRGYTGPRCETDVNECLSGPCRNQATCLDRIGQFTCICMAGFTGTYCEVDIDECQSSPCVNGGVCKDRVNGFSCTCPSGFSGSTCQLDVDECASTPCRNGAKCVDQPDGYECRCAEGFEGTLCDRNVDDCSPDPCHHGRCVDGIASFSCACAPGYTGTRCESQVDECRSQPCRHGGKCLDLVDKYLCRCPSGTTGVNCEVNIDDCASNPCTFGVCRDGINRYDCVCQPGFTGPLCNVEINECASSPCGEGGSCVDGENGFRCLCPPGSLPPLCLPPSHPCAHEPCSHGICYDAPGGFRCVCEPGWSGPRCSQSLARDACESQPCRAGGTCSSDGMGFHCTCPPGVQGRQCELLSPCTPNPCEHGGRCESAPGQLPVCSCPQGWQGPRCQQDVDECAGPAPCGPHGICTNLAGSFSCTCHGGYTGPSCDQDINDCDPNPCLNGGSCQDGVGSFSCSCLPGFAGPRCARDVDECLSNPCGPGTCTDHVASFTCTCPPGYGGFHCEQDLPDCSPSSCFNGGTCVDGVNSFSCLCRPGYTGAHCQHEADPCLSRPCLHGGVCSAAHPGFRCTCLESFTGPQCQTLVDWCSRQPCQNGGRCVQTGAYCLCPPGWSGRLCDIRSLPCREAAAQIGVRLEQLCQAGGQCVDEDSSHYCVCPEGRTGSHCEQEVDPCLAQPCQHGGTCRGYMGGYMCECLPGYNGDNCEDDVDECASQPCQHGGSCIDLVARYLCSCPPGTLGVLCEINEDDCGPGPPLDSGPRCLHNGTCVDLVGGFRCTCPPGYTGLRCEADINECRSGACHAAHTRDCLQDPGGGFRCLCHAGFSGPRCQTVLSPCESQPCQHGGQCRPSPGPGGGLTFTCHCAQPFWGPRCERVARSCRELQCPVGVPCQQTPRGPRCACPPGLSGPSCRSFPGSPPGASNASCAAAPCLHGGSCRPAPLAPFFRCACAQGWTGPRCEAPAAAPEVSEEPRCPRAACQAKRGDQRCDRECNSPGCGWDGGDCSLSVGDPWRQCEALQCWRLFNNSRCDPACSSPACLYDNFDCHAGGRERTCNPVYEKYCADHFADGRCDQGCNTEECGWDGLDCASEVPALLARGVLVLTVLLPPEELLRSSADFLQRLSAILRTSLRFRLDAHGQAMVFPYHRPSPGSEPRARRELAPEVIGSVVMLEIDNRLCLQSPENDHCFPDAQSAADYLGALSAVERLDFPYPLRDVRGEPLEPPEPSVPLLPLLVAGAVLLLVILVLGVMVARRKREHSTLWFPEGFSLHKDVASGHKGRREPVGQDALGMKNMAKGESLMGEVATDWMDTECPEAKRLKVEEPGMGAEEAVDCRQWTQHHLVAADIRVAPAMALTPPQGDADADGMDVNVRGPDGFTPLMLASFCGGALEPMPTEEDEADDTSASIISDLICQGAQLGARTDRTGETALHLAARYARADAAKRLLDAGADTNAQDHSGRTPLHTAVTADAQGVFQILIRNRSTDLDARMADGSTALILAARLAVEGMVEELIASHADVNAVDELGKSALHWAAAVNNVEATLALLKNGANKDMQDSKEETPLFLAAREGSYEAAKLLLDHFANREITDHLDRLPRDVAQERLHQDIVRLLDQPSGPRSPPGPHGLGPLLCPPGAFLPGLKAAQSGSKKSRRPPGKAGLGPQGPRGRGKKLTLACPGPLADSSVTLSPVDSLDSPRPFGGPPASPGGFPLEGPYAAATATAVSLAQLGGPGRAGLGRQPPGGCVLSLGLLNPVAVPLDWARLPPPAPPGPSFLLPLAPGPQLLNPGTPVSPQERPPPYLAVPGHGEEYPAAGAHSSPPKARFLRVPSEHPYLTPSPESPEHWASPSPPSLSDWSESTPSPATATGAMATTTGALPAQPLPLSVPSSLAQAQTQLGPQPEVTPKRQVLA
Test [20] can be described thus: probe aEGFR binding to arrayed compounds – biochemical, biotinylated probe, 635/667 nm fluorescence, primary screen (AID 1097).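 Also: probe is a biotinylated anti-EGFR antibody binding compounds printed on slides; score combines fluorescence near 667 nm and signal to noise of each spot.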 The conditions noted are these: small-molecule microarray, higher = more signal.

Sequence of Torsin-1A-interacting protein 2 (Homo sapiens) (Q8NFQ8 whole entry, looked up): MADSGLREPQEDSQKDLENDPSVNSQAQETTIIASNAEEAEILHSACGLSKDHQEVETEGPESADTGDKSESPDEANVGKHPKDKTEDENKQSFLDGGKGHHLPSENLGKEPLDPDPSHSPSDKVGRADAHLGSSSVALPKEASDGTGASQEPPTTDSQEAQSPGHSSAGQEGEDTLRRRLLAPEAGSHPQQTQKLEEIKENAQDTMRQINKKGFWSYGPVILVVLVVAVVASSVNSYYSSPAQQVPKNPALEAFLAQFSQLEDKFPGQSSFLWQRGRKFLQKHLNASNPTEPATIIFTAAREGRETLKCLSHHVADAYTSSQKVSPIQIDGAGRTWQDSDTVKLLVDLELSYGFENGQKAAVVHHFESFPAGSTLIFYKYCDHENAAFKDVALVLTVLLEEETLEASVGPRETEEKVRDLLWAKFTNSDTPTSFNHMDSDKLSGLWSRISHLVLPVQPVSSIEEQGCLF

Take `C=CC[C@@H]1C=C[C@H](ON=C(C)CCN2CCCc3nc(C)c(C)cc32)[C@@H](CO)O1`: the composite z-score was 0.886 in [1]; 1.26 in [2]; 0.208 in test [3]; 0.435 in test [4]; 0.945 in [5]; -0.387 in [6]. For the same compound, the composite z-score in test [7] is 0.83; in test [9] it was 1.48; in [10], 1.31; in [11] it was 1.4; in [15], 0.644; in test [17], 0.475. The composite z-score in test [18] came to 1.09; in [19] it was 0.946; in test [20], 0.142. Further, the z-score in test [8] was 1.67 (inactive); in [12], -0.367 (inactive); in test [13], 0.323 (inactive); in [14] it was -0.184 (inactive); in test [16], 1.05 (inactive).
Turning to `CCOC(=O)CCN1C(=O)[C@H]2[C@H]3[C@H](O)[C@H](O)CC(=NNC(=O)OCc4ccccc4)[C@H]3CC[C@H]2C1=O`, the composite z-score in test [1] is -0.594; in [2] it was 1.05; in [3], -0.133; in test [4] it was -0.884; in test [5] it was -0.871; in test [6], -1.03. Further, the composite z-score was -1.43 in test [7]; 0.138 in [9]; -0.0632 in test [10]; -0.0993 in test [11]; -1.53 in [15]; -0.0515 in test [17]. The composite z-score in test [18] was 0.608; in test [19], 0.032; in [20] it was -0.103. For the same compound, the z-score is -0.695 (inactive) in test [8]; -0.756 (inactive) in test [12]; 0.59 (inactive) in [13]; -0.596 (inactive) in test [14]; -0.287 (inactive) in test [16].
Turning to `CCOC(=O)[C@H](CC(C)C)NC(=O)CCC1CC(OC(=O)NCc2ccc3c(c2)OCO3)CC2(CCCC(COC(=O)NCCc3ccc(Cl)cc3)O2)O1` (stereo not given in full), the composite z-score in [1] was -0.549; in [2] it was -0.08; in test [3], -0.129; in [4], 0.744; in test [5], 0.331; in test [6], 1.1. The composite z-score is 0.993 in [7]; -0.0845 in [9]; -0.0237 in test [10]; 1.3 in test [11]; 1.39 in test [15]; -0.0615 in [17]. The composite z-score worked out at 0.553 in [18], 0.951 in [19] and 0.065 in test [20]. Also, the z-score is 0.924 (inactive) in test [8]; -1.06 (inactive) in test [12]; -0.571 (inactive) in [13]; -1.81 (inactive) in [14]; 0.544 (inactive) in test [16].
For `COC(OC)[C@@H](C)[C@H](OC)[C@@H](C)[C@H](OC)c1ccccc1`, the composite z-score in [1] is -0.405; in test [2], 0.594; in test [3], -0.138; in test [4], 0.238; in [5], -0.0257; in [6], -0.445. The composite z-score in test [7] was -0.561; in test [9], -0.0188; in test [10], -0.0645; in [11] it was -0.478; in [15], -1.37; in [17] it was 0.308. The composite z-score in test [18] is 0.467; in test [19], 0.181; in test [20] it was -0.117. Moreover, the z-score in test [8] is -0.406 (inactive); in [12], -1.94 (inactive); in test [13], -0.656 (inactive); in test [14], -0.213 (inactive); in test [16], 0.17 (inactive).
With `COc1ccc(-c2cnnc(CCCn3ccnc3-c3ccccc3)n2)cc1`, the composite z-score in test [1] is -0.368; in test [2], 1.45; in [3] it was -0.121; in [4] it was 0.763; in [5] it was 0.426; in [6], 0.278. Further, the composite z-score in test [7] is 0.585; in test [9], 0.117; in [10], -0.12; in test [11] it was 0.576; in [15] it was 0.662; in test [17] it was -0.125. The composite z-score in test [18] came to 0.592; in test [19] it was 0.876; in test [20], 0.137. Besides, the z-score in test [8] was 0.64 (inactive); in test [12] it was -0.128 (inactive); in test [13], -0.513 (inactive); in test [14] it was 1.36 (inactive); in [16], 0.222 (inactive).
